ELG1 DNA repair = qHTS screen for small molecules that inhibit ELG1-dependent DNA repair in human embryonic kidney (HEK293T) cells expressing luciferase-tagged ELG1; HEK293T ELG1-luciferase reporter, luminescence, 16 h; DNA damage induced by 5-fluorouridine; Potency, µM (doses to about 46.1 µM), for the others: top-dose activity change, negative = inhibition, most hits filed as inhibitors; actives 2.3% (n = 330,000); further: on the % scale 0 is the no-effect control and ±100 the full control effect; nearly all actives have a fitted effect of over 55% in size
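Luminescence from the luciferase reporter, measured 30 min after ONE-Glo reagent at room temperature, was the read-out. Beforehand, 2,000 cells per well were exposed for 16 hr at 37 °C to 5-fluorouridine together with compound or vehicle.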
RORg inh = qHTS for inhibitors of ROR gamma transcriptional activity. Nuclear receptor ROR-gamma (Mus musculus), P51450. Drosophila S2 Gal4-RORgamma UAS-luciferase reporter, 20 h. Potency, µM (series often up to 53.6 µM), without a hit: at the top dose activity change, negative = inhibition, actives largely listed as inhibitors. actives 5.4% (n = 310,000); further: on the % scale 0 is the no-effect control and ±100 the full control effect; nearly all actives have a fitted effect of over 60% in size
Target sequence (P51450 whole entry, looked up, the tested form may be a part): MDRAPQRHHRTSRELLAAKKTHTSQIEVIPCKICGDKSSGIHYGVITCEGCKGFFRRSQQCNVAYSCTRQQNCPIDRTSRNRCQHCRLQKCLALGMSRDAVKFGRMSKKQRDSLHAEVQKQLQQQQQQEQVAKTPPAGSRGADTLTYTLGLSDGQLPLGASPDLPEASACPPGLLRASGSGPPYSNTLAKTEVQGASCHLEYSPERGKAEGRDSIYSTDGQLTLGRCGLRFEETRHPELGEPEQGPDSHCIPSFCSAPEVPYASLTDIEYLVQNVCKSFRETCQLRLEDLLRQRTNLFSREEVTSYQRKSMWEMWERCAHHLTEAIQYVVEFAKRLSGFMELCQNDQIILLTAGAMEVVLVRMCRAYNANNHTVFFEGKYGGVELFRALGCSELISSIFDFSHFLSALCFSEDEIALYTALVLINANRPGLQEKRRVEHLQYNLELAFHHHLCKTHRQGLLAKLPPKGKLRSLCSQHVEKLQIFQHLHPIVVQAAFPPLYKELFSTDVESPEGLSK
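In this cell-based reporter format, copper sulfate (700 uM final) drives Gal4–ROR gamma fusion expression from a metallothionein promoter in Drosophila Schneider cells; compounds preincubated 1 hr, reporter read after 20 hr at ambient temperature.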
VP16 counter = VP16 counterscreen qHTS for inhibitors of ROR gamma transcriptional activity; Drosophila S2 Gal4-VP16 UAS-luciferase, luminescence, 20 h; Potency, µM (doses to about 53.6 µM), for the others: at the top dose activity, negative = inhibition, actives largely listed as inhibitors; actives 3.5% (n = 310,000);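 further: Gal4-VP16 expression switched on by copper sulfate through the metallothionein promoter; on the % scale 0 is the no-effect control and ±100 the full control effect; nearly all actives have a fitted effect of over 50% in size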
SW480 rereplic = A quantitative high throughput screen for small molecules that induce DNA re-replication in SW480 colon adenocarcinoma cells; SW480 DNA re-replication, Hoechst DNA content imaging, 48 h; Potency, µM (titrated, usually from 46.1 µM), for inactives: at the highest dose re-replication activation, usual class: activators; actives 1.8% (n = 340,000); AID 624297, 2012; further: % of control where 0% means no effect; nearly all actives have a fitted effect of over 55% in size
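250 cells/well; 23 nL cpd via pin tool; 48 hr, 37 C, 5% CO2; Hoechst 40 min; imager read of total nuclear intensity, ex 405/em 500-530 nm.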
MCF10A rerep = A quantitative high throughput screen for small molecules that induce DNA re-replication in MCF 10a normal breast cells; MCF 10A DNA re-replication, Hoechst nuclear intensity, 48 h; Potency, µM (doses to about 46.1 µM), inactives show top-dose activity, positive = re-replication, usual class: activators; actives 2.9% (n = 350,000); further: % of control where 0% means no effect; nearly all actives have a fitted effect of over 50% in size
* marks the source's active call; other numbers are inactive results; u = inconclusive; x = not tested or not shown; [ ] = another dose, or the depositor's remark. Only some compounds are listed: those with a hit (about 10% of all), similar ones and a draw of the others. The call rests on the fitted dose curve; in most records, active means well fitted curve in the direction sought with a large enough effect; inconclusive means small, poorly fitted or top-dose-only effect, or another doubt; inactive means no such curve, though single readings can be large; an effect the other way counts as inactive or inconclusive. Potency means the concentration at half of the fitted maximal effect.

SMILES	ELG1 DNA repair	RORg inh	VP16 counter	SW480 rereplic	MCF10A rerep
CN(/C=C/C(=O)C(F)(F)F)Cc1ccccc1	-4%	9%	-6%	-16%	4%
CCSc1nnc(NC(=O)c2cc(OC)c(OC)c(OC)c2)s1	u	-25%	-15%	1%	19%
CCCCN(C(=O)c1cccc(S(=O)(=O)N(C)c2ccc(C)cc2)c1)c1c(N)n(CCCC)c(=O)[nH]c1=O	u	x	x	u	2%
Cc1nn(-c2ccccc2)c(Cl)c1C(=O)Nc1nnc(C2CCCC2)s1	-4%	7.9µM*	u	-4%	u
COc1ccc2c(c1)c(C(=O)N/N=C/c1ccc(O)c(O)c1)c(C)n2C	-18%	u	-25%	-3%	0%
O=C(/C=C/c1ccc(Cl)cc1)NC(=S)Nc1ccc(NC(=O)c2ccco2)cc1	u	4.5µM*	7.1µM*	6%	10%
FC(F)(F)Oc1ccc(NC(=S)Nc2ccc(OC(F)(F)F)cc2)cc1	u	u	u	-5%	-8%
Cc1ccccc1-c1nc(N2CCOCC2)c2ccccc2n1	x	-3%	-2%	x	x
Cc1cc2nc(CCN(C(=S)NCC(C)C)C3CCCC3)[nH]c2cc1C	u	7.1µM*	u	-2%	3%
O=C(N/N=C/c1ccccc1O)c1cccc(C(F)(F)F)c1	u	1µM*	2µM*	u	u
Cc1ccc(S(=O)(=O)N2CCCCC2CCNC(=O)C(=O)NCc2ccncc2)cc1 (stereo unspecified)	u	x	x	-4%	7%
O=C(Nc1cc(S(=O)(=O)N2CCOCC2)ccc1N1CCOCC1)c1ccccc1[N+](=O)[O-]	0%	x	x	1%	-5%
CCCC(=O)OCCNc1cc(Sc2nccn2C)c2nonc2c1[N+](=O)[O-]	-18%	5.6µM*	5µM*	20%	u
C/C(CC(=O)Nc1ccc2c(c1)OCO2)=N\NC(=O)C(c1ccccc1)c1ccccc1	16%	16µM*	u	19%	18%
CCC(CC)c1nnc(NC(=O)c2cc(-c3ccccc3)nc3ccccc23)s1	5%	10µM*	11µM*	-14%	-64%
COc1ccccc1CNC(=O)C(=O)NCC1OCCN1S(=O)(=O)c1ccc(Br)cc1 (stereo unspecified)	u	41%	1%	23µM*	0%
Cc1ccc2c(C)nc(SC(C(=O)c3ccccc3)c3ccccc3)nc2c1 (stereo unspecified)	12%	u	20µM*	x	u
O=C(Nc1ccc(N=Nc2ccccc2)c(NC(=O)C2CCCO2)c1)C1CCCO1 (stereo unspecified)	9.2µM*	19%	3%	2%	u
Cc1cc(C)c2nc(NNC(=O)c3ccc(S(=O)(=O)N4CCc5ccccc5C4)cc3)sc2c1	20%	1.6µM*	3.2µM*	12µM*	u
CCN1CCN(S(=O)(=O)c2ccc(Cl)c(C(=O)Nc3ccccc3N3CCCC3)c2)CC1	-15%	x	x	6.5µM*	u
CCc1nc2ccccc2c(C(=O)OCC(=O)Nc2cccc(S(=O)(=O)NC3=NCCCCC3)c2)c1C	13µM*	u	u	u	u
COc1ccc(C(=O)NCCOc2cccc(Oc3ccccc3)c2)cc1OC	u	x	x	-2%	6%
COc1ccc(CN2CCN(c3ccc(F)cc3)CC2)c(OC)c1OC	4%	u	-16%	u	-5%
Cc1ccc(S(=O)(=O)N2CCCCC2CCNC(=O)C(=O)NCc2ccccc2C)cc1 (stereo unspecified)	u	x	x	21µM*	u
O=C(Nc1nnc(SCC(=O)N2CCCc3ccccc32)s1)c1ccc2ccccc2c1	u	6.3µM*	5.6µM*	0%	18%
SMILES	ELG1 DNA repair	RORg inh	VP16 counter	SW480 rereplic	MCF10A rerep
O=c1[nH][nH]c(C(F)(F)F)c1C=NCc1cccs1	-6%	-2%	-4%	-5%	1%
CCCn1nc(C(=O)Nc2ccc(-n3cnnn3)cc2)c2ccccc2c1=O	-7%	x	x	-5%	2%
FC(F)Oc1ccc(NC(=S)NNc2ccnc3cc(Cl)ccc23)cc1	2%	-3%	-7%	12µM*	u
Cc1onc(-c2ccccc2)c1C(=O)N/N=C/c1cc(Br)c(Br)o1	-12%	7.1µM*	10µM*	10%	u
COc1ccc(CCNC(=O)COC(=O)c2cc(=O)[nH]c3ccccc23)cc1	2%	x	x	-7%	0%
Cc1ccnc(Nc2nc(-c3ccccc3)cs2)c1	u	u	u	11%	13%
COc1ccc(-n2c(N)c(C(=O)NCc3ccco3)c3nc4ccccc4nc32)cc1	-7%	-21%	-16%	-4%	4%
CCN(CC)C(=S)Nc1ccc(OC)cc1	-1%	-34%	3%	1%	-1%
Cc1cccnc1Nc1nc(-c2ccccn2)cs1	u	0.022µM*	u	u	9.2µM*
O=C(Cn1cnc2c(cnn2-c2ccccc2)c1=O)Nc1cc(S(=O)(=O)N2CCOCC2)ccc1Cl	23µM*	u	-16%	0%	14%
CCc1cccc(Nc2c([N+](=O)[O-])cc(C(=O)N3CC(=O)Nc4ccccc43)cc2[N+](=O)[O-])c1	u	-4%[10 µM]	3%	u	9%
N#Cc1ccccc1OCC(=O)Nc1cccc(S(=O)(=O)N2CCCCCC2)c1	18µM*	x	x	1%	u
COc1ccc(S(=O)(=O)N2CCOCC2)cc1NC(=O)c1cc2c(s1)CCCC2	16µM*	-6%	-6%	-4%	-3%
C/C(=N\O)C(C)(C)Nc1cccc(F)c1	13%	10%	3%	-10%	7%
O=[N+]([O-])c1ccc(O)c(C=Nc2cccc3ccccc23)c1	-1%	-25%	-12%	1%	16%
Cc1nc(SCc2nc3ccccc3[nH]2)c2oc3cc(Br)ccc3c2n1	18µM*	x	x	8%	14%
N#Cc1c(-c2ccccc2)cc2nc3ccccc3n2c1N	u	u	u	5%	12µM*
Cc1ccc(O)c(NC(=O)c2cc(-c3ccccc3Cl)on2)c1	u	34%	5%	3%	u
CCS(=O)(=O)NCc1ccc2[nH]c3c(c2c1)CCCC3	-15%	13%	1%	x	x

High-throughput results deposited in PubChem BioAssay by National Center for Advancing Translational Sciences (NCATS).
